Source: PubChem BioAssay AID738 (SRMLSC, 2007)
The campaign covered roughly 98,000 compounds. About 4,900 (5%) were called active. What follows is part of a selection rich in actives, with near analogues and random picks from the rest. Values without a mark were called inactive. No stated cut-off is given here; in the data, active means inhibition above about 30%; inactive means the rest.

Assay: yeast control strain growth suppression – counter-screen for post-Golgi transport modulator project, primary screen (AID 738)
Conditions: efflux-deficient yeast background strain, growth absorbance A615, 16 h; at 10 µM; active compounds read high

With O=c1[nH]n(-c2cccc(Cl)c2)c2ncccc12 as the compound, how does the inhibition read?
The inhibition was 16.8%.

With O=C1c2ccccc2C(=O)c2c1cccc2N1CCN(Cc2ccccc2)CC1 as the compound, how does the inhibition read?
Its inhibition is 17.7%.

For Cc1ccc(-c2noc(CSc3nnc(-c4ccccc4)n3C)n2)cc1, which inhibition is on record?
Its inhibition is 22.3%.

With Cc1cc(C)nc(NC(=O)C(C)N2C(=O)c3ccccc3C2=O)n1 (stereo not given) as the compound, how does the inhibition read?
The inhibition was -0.16%.

Which inhibition does the source give for Cc1ccccc1-c1nnc(SCC(=O)NCc2ccc3c(c2)OCO3)n1C here?
Its inhibition is 12.7%.

Which inhibition does the source give for C=CC[n+]1c(-c2ccc(C)cc2)csc1NNC(=O)Nc1ccccc1 here?
The inhibition was 40.7% (active).

For CCN(CC)CC(=O)c1c[nH]c2ccc(OC)cc12, which inhibition is on record?
The inhibition was 15.9%.

With Cc1ccc(S(=O)(=O)N(C)CC(=O)N2CCc3ccccc32)cc1 as the compound, how does the inhibition read?
Its inhibition is 2.58%.

For Cc1ccc(NC(=S)NC(=O)c2ccc(-c3ccccc3)cc2)c(C)c1, which inhibition is on record?
Its inhibition is 0.3%.

With Cc1ccccc1NC(=O)c1ccccc1NS(=O)(=O)c1cccc2cccnc12 as the compound, how does the inhibition read?
Its inhibition is 8.21%.

With Cc1ccc(Cc2c(C)nc3nc(SCC(=O)NCCN4CCOCC4)nn3c2C)cc1 as the compound, how does the inhibition read?
The inhibition was 20%.

With NC(=O)c1nsc(C(=O)N(CC(=O)NCc2ccc(F)cc2)Cc2ccco2)c1N as the compound, how does the inhibition read?
Its inhibition is -18.4%.

Which inhibition does the source give for O=C(CCN1C(=O)c2ccccc2C1=O)Nc1ccncc1 here?
The inhibition was 13.3%.

Which inhibition does the source give for COc1ccc(C(=O)NNC(=O)c2cnccn2)cc1[N+](=O)[O-] here?
The inhibition was 7.69%.

For CN1CCN(c2nc3c(c(=O)[nH]c(=O)n3C)n2Cc2cccc3ccccc23)CC1, which inhibition is on record?
The inhibition was 9.64%.

With CC(Oc1ccc2ccccc2c1)C(=O)NNC(=S)NC(=O)c1ccco1 (stereo not given) as the compound, how does the inhibition read?
The inhibition was 96.2% (active).

With CCOC(=O)c1sc(NC(=O)CSc2ncccn2)c(C#N)c1C as the compound, how does the inhibition read?
The inhibition was 21.6%.

Which inhibition does the source give for COc1ccccc1C(=O)NN1C(=O)C2C3C=CC(O3)C2C1=O (stereo not given) here?
The inhibition was 3.54%.

Which inhibition does the source give for NC(=O)C1(N2CCCCC2)CCN(C2CC(=O)N(Cc3ccc(N4CCCC4=O)cc3)C2=O)CC1 (stereo not given) here?
The inhibition was 10.8%.

For CCCCC(=O)Nc1ccc2c(c1)OCCO2, which inhibition is on record?
The inhibition was -0.45%.

Which inhibition does the source give for COC(=O)c1c(CCl)noc1C(=O)NC(C)C here?
Its inhibition is -6.4%.

For O=C1c2cccc3cc(Br)cc(c23)C(=O)N1Nc1ccccc1, which inhibition is on record?
The inhibition was 12.1%.

For Cc1ccc(CNC(=O)c2ccccc2CCc2ccccc2)cc1, which inhibition is on record?
Its inhibition is 35.3% (active).

Which inhibition does the source give for COc1ccc(OC)c(Nc2nc(-c3ccc(O)c(O)c3)cs2)c1 here?
Its inhibition is 34.6% (active).

Which inhibition does the source give for C=CCNc1cnn(-c2ccc(C)cc2)c(=O)c1Cl here?
Its inhibition is 8.21%.

With CN(CC(=O)Nc1cccc2c1CCCC2)S(=O)(=O)c1ccc(Cl)cc1 as the compound, how does the inhibition read?
The inhibition was -4.31%.

With COc1cc(/C=C(/NC(=O)c2ccccc2)C(=O)Nc2cccc(O)c2)c([N+](=O)[O-])cc1OC as the compound, how does the inhibition read?
The inhibition was 15.7%.

With CCCc1ccc(OCC(=O)NNC(=S)NC(=O)c2ccco2)cc1 as the compound, how does the inhibition read?
The inhibition was 33.4% (active).

With Cc1ccc(C(=O)OC2=CC(=O)CC(C)(C)C2)cc1 as the compound, how does the inhibition read?
The inhibition was -1.57%.

With COc1cc(Cl)c(S(=O)(=O)N2CCN(Cc3ccc4c(c3)OCO4)CC2)cc1Cl as the compound, how does the inhibition read?
The inhibition was 60.2% (active).

With O=C(COc1ccc(Cl)cc1)N1CCN(c2cccc(C(F)(F)F)c2)CC1 as the compound, how does the inhibition read?
The inhibition was 27.6%.

For Cc1cccc(NC(=O)CSc2nnc(NC(=O)CN3CCOCC3)s2)c1, which inhibition is on record?
The inhibition was -6.56%.

For CCOc1c2ccc(C(=O)NCc3ccc(OC(F)(F)F)cc3)cc2nn1C, which inhibition is on record?
Its inhibition is -2.75%.

For Cn1cc(S(=O)(=O)N2CCC(Cc3ccccc3)CC2)c(=O)n(C)c1=O, which inhibition is on record?
Its inhibition is 2.66%.

Which inhibition does the source give for Cc1cc2cc(CN(Cc3cccs3)Cc3nnnn3CC3CCCO3)c(=O)[nH]c2cc1C (stereo not given) here?
The inhibition was 37.9% (active).

Which inhibition does the source give for Cc1ccc(C(=O)N/C(=C/C=C/c2ccccc2)C(=O)NCc2ccco2)cc1 here?
Its inhibition is -1.68%.

With Cc1nn(CCOc2ccccc2)c(=O)n1-c1ccccc1F as the compound, how does the inhibition read?
The inhibition was 14%.

For O=C1CN(c2nc(-c3ccccc3)c3cc(Br)ccc3n2)c2ccccc2N1, which inhibition is on record?
The inhibition was 6.52%.

With CCc1nc2oc3ccccc3c(=O)c2c(=O)n1Cc1ccc(OC)cc1 as the compound, how does the inhibition read?
The inhibition was 11.8%.

With Cc1ccsc1-c1nc(CSCC(=O)NCCN2CCCC2)c(C)o1 as the compound, how does the inhibition read?
Its inhibition is 34.5% (active).

Which inhibition does the source give for CCn1c2ccccc2c2cc(NC(=O)C/C(C)=N/NC(=O)c3ccccc3N)ccc21 here?
Its inhibition is -1.98%.

Which inhibition does the source give for O=C(CN1CCN(S(=O)(=O)c2ccc3ccccc3c2)CC1)NC(=O)NC1CCCCC1 here?
Its inhibition is 19.7%.

Which inhibition does the source give for O=C(Nc1ccc2c(c1)OCCO2)c1cnccn1 here?
The inhibition was 14.2%.

For O=C(CCOc1ccccc1)NCc1ccccc1, which inhibition is on record?
Its inhibition is 39.4% (active).

For CCn1cc(C(=O)N2CCN(Cc3ccc4c(c3)OCO4)CC2)c2cc(OC)c(OC)cc2c1=O, which inhibition is on record?
Its inhibition is -2.75%.

With COc1cccc(-c2cc3nc4c(c(N5CCC6(CC5)OCCO6)n3n2)CCCC4)c1 as the compound, how does the inhibition read?
Its inhibition is 77.5% (active).

For CC(C)(CCl)C(=O)Nc1ccc(Sc2ccc(F)cc2)cc1, which inhibition is on record?
The inhibition was 37.1% (active).

Which inhibition does the source give for C=CCNC(=O)c1sc(SC)cc1-c1ccc(Cl)cc1 here?
Its inhibition is 11.2%.

With CCC(=O)NC(NCC1CCCO1)C(Cl)(Cl)Cl (stereo not given) as the compound, how does the inhibition read?
Its inhibition is -2.21%.

Which inhibition does the source give for COc1cccc(CNc2nc3nc4c(c(=O)n3[nH]2)CCC4)c1 here?
Its inhibition is 3.19%.

For CC(C)CC(=O)N1CCC(O)(CS(=O)(=O)Cc2ccccc2)CC1, which inhibition is on record?
Its inhibition is 12.7%.

With Cc1nn(C)c(Oc2ccccc2)c1[N+](=O)[O-] as the compound, how does the inhibition read?
The inhibition was 5.76%.

With CCCCC(=O)Nc1nc(C)c(-c2csc(Nc3ccc(Cl)cc3)n2)s1 as the compound, how does the inhibition read?
The inhibition was 1.53%.

Which inhibition does the source give for COCCCNC(=O)C1CC(=O)N(CCc2ccccc2)C1 (stereo not given) here?
The inhibition was 5.92%.

With CCCCNCc1ccc(SC)cc1 as the compound, how does the inhibition read?
The inhibition was 3.73%.

For Cc1cccc(N(C(=O)Cc2cccs2)C(C(=O)NC2CCCC2)c2ccsc2)c1 (stereo not given), which inhibition is on record?
The inhibition was 2.59%.

Which inhibition does the source give for O=C(CNC(=O)OCc1ccccc1)Oc1cc2oc(=O)cc(-c3ccccc3)c2cc1Cl here?
Its inhibition is 34.6% (active).

With Cc1cc(C(=O)Nc2ccccc2N2CCOCC2)c2ccccc2n1 as the compound, how does the inhibition read?
The inhibition was 6.17%.

With O=C(NNC(=O)c1cccnc1)Nc1ccccc1 as the compound, how does the inhibition read?
The inhibition was 8.65%.

With CCN1CCC(=NNC(=O)c2ccc(C)c([N+](=O)[O-])c2)CC1 as the compound, how does the inhibition read?
Its inhibition is 3.82%.

With OC(COc1ccc2ccccc2c1)CN1CCOCC1 (stereo not given) as the compound, how does the inhibition read?
Its inhibition is 15.5%.

Which inhibition does the source give for O=C(CNC(=O)Cc1ccccc1)NCC(=O)OCC(=O)c1ccccc1Cl here?
The inhibition was 13.6%.

For Cn1c(C(=O)NCCCN2CCCCC2)cc2sccc21, which inhibition is on record?
The inhibition was 2.29%.

For CCC(=O)Nc1ccccc1N1CCN(S(C)(=O)=O)CC1, which inhibition is on record?
The inhibition was 13.1%.

For Nc1nc(Br)c2ccccc2c1-c1ccc(F)cc1, which inhibition is on record?
Its inhibition is 11.8%.

For O=C(CN1CCN(S(=O)(=O)c2ccc(Cl)s2)CC1)NCc1ccc(Cl)cc1, which inhibition is on record?
Its inhibition is 15.8%.

For COCC(=O)Nc1ccc(Br)cc1, which inhibition is on record?
The inhibition was 36.8% (active).

Which inhibition does the source give for Cc1c(Br)cc(C(=O)N2CCCCCC2)c(C)c1C here?
Its inhibition is 38.8% (active).

Which inhibition does the source give for N/C(Cc1ccc([N+](=O)[O-])cc1)=N\OC(=O)COc1ccc2ccccc2c1 here?
The inhibition was 18.8%.

With Cc1ccccc1CS(=O)(=O)CC1(O)CCN(C(=O)c2cccc(C(F)(F)F)c2)CC1 as the compound, how does the inhibition read?
The inhibition was 4.49%.

Which inhibition does the source give for Nc1ccc(-c2sc(N)nc2-c2ccccc2)cc1 here?
The inhibition was 2.78%.

For O=C1NC(Nc2nc3ccccc3s2)(C(F)(F)F)C(=O)N1C1CCCCC1 (stereo not given), which inhibition is on record?
The inhibition was 47.7% (active).

Which inhibition does the source give for COc1ccccc1CNC(=O)c1ccc(SC)cc1OC here?
Its inhibition is 17.5%.

Which inhibition does the source give for N#CC1=C(N)Oc2c(sc3ccccc23)C1c1ccco1 (stereo not given) here?
Its inhibition is 13.9%.

For CCOC(=O)/C(=C\c1ccc([N+](=O)[O-])cc1)C(=O)c1cc(C(C)=O)c(Nc2ccccc2)s1, which inhibition is on record?
Its inhibition is 92% (active).

For Cn1c2ccccc2n2c(=O)c(=O)n(CC(=O)c3ccc(F)cc3)nc12, which inhibition is on record?
The inhibition was 3.79%.

Which inhibition does the source give for O=C(CN1C(=O)NC2(CCCC2)C1=O)Nc1ccc(F)c(F)c1F here?
Its inhibition is 3.79%.

For CNC(=S)NNC(=O)c1sccc1OCc1ccccc1, which inhibition is on record?
The inhibition was 26.7%.

Which inhibition does the source give for Cc1ccc(S(=O)(=O)N2CCC(C(=O)NCC3CCCO3)CC2)cc1 (stereo not given) here?
Its inhibition is 11.9%.

For Cc1ccc(OC(=O)c2ccccc2C(=O)OCC(F)(F)C(F)F)cc1, which inhibition is on record?
Its inhibition is 5.33%.

With O=C(O)c1ccc(NS(=O)(=O)c2cccc3nsnc23)cc1 as the compound, how does the inhibition read?
Its inhibition is 18%.

For CC(Cc1cccs1)NC(=O)NC1CCCCC1 (stereo not given), which inhibition is on record?
Its inhibition is 4.21%.

For COc1cc(/C=N\NC(=O)C2C(=O)NCC2c2ccccc2)cc(OC)c1O (stereo not given), which inhibition is on record?
Its inhibition is -0.14%.

With O=C(Nc1ccn(Cc2ccccc2F)n1)c1ccc(COc2ccc(Cl)cc2Cl)o1 as the compound, how does the inhibition read?
Its inhibition is 27.6%.

With C=C(C)COc1ccc(-c2n[nH]c(C)c2-c2ccccc2OC)c(O)c1 as the compound, how does the inhibition read?
The inhibition was 7.96%.

With Cc1nc(C)c(C(=O)N(c2ccc(C)c(C)c2)C(C(=O)NCc2ccco2)c2ccccc2)s1 (stereo not given) as the compound, how does the inhibition read?
Its inhibition is -4.44%.

Which inhibition does the source give for CC(=O)c1sc(NC(=O)c2cccc3ccccc23)nc1C here?
Its inhibition is -0.59%.

Which inhibition does the source give for O=C(CC12CC3CC(CC(C3)C1)C2)Nc1ccc2c(c1)COC2=O here?
Its inhibition is 42.7% (active).

Which inhibition does the source give for CCOc1c2ccc(C(=O)NC3CCCc4ccccc43)cc2nn1CC (stereo not given) here?
Its inhibition is -2.36%.

Which inhibition does the source give for CCOc1ccc(N=C2SC(C(=O)O)CC(=O)N2C)cc1 (stereo not given) here?
Its inhibition is -1.43%.

With CN(C)c1ccc(NC(=S)N(CCc2ccccc2)C2CC(=O)N(c3c(Cl)cccc3Cl)C2=O)cc1 (stereo not given) as the compound, how does the inhibition read?
The inhibition was 5.66%.

With Cc1ccc2c(c1)N(C(=O)CCC(=O)N1CCc3ccccc3C1)CCO2 as the compound, how does the inhibition read?
Its inhibition is 36.4% (active).

For CO/N=C/c1ccc(N2CCN(C(=O)c3cccc(Cl)c3)CC2)c([N+](=O)[O-])c1, which inhibition is on record?
The inhibition was -2.25%.

With c1ccc(-c2cn3c(n2)CCc2ccc4cccnc4c2-3)cc1 as the compound, how does the inhibition read?
Its inhibition is 42.3% (active).

With Cc1ccc(S(=O)(=O)NCC(=O)N2CCN(c3ccccn3)CC2)cc1 as the compound, how does the inhibition read?
Its inhibition is 2.13%.
